Source: PubChem BioAssay AID1634 (National Center for Advancing Translational Sciences (NCATS), 2009)
Screen size: about 260,000 compounds; about 150 (0.058%) were called active. The call rests on the fitted dose curve; in most records, active means well fitted inhibition curve with a large enough effect; inconclusive means small, poorly fitted or top-dose-only effect; inactive means no such curve, though single readings can be large or run the other way. The entries come from a sample that favours actives as a whole.

biological target: Pyruvate kinase PKM (Homo sapiens) (UniProt P14618); assay: qHTS Assay for Inhibitors of Human Muscle isoform 2 Pyruvate Kinase; conditions: purified PKM2, ATP generation, Kinase-Glo luminescence; series mostly up to 57.5 µM; further: nearly all actives have a fitted effect of over 60% in size
Protocol: NIH Chemical Genomics Center [NCGC] Matthew G. Vander Heiden, M.D., Ph.D. [Harvard Medical School, 77 Avenue Louis Pasteur, Boston, MA 02115] […] ATP generation was detected in a coupled reaction by luciferase-mediated luminescence, an ATP-dependent process. […] The enzyme was assayed at an intermediate level of activity to screen for both inhibitors and activators.
NCGC Assay Protocol Summary: Three uL of substrate mix (at r.t.) in assay buffer (50 mM Imidazole pH7.2, 50 mM KCl, 7 mM MgCl2, 0.01% Tween 20, 0.05% BSA) was dispensed into white solid bottom 1,536 well microtiter plates so that the final concentrations of substrates in the assay were 0.1 mM ADP and 0.5 mM PEP. 23 nL of compound were delivered by a pin tool and 1 uL of enzyme mix in assay buffer (4 degree Celsius) was added. Plates were incubated at room temperature for 1 hour. Two uL of detection mix (Kinase-Glo, Promega; at 4 degree Celsius protected from light) was added and luminescence read by a ViewLux (Perkin Elmer) at 5 second exposure/plate. Data were normalized to the uninhibited and AC100 inhibition (no enzyme). To monitor activation, the first column contained a titration of the activator, NCGC00031955-01 (16-point 1:2 dilutions in duplicate starting at 57 uM) and the first 16 rows of column 4 contained 57 uM of NCGC00031955-01.
Potency means the concentration at half of the fitted maximal effect.

Chain of Pyruvate kinase PKM (Homo sapiens) (P14618 whole entry, looked up, canonical isoform): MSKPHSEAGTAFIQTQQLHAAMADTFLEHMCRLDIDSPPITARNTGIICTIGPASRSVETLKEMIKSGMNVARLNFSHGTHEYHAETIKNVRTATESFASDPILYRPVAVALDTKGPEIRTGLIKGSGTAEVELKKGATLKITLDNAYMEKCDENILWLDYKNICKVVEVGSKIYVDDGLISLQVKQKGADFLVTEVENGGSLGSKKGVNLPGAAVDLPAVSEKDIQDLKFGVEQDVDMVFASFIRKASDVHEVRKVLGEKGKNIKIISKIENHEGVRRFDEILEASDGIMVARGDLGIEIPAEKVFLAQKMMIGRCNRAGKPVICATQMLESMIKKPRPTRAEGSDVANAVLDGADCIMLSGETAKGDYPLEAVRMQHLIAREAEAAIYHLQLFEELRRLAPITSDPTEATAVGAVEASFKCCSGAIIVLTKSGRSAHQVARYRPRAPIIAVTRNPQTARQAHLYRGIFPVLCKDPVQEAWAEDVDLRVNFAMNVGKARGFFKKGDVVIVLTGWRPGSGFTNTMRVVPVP

Potency, active:
COc1ccc(C(=O)/C=C/Nc2ccccn2)cc1 15.8 µM, Cc1ccnc(NC(=O)c2ccoc2C)c1 14.1 µM

Potency, inactive:
Cc1coc2c(O)cc3c(c12)OC1(N2CCCCC2)C(=O)NCCCC31 (stereo not given), Cc1cnc(C(=O)N2CCCC(C(=O)c3ccc(C(F)(F)F)cc3)C2)cn1 (stereo not given), COc1c(O)ccc2c1CN1CCc3cc4c(cc3C1C2)OCO4 (stereo not given), O=C(CSc1nnc(-c2cccs2)n1Cc1ccccc1)N1CCc2ccccc2C1, Cc1ccc(S(=O)(=O)N2CCN(Cc3cccc(C)c3O)CC2)cc1, O=C(CSc1nnc(-c2ccc([N+](=O)[O-])cc2)o1)Nc1ccccn1, C=C(C)C(=O)O[C@H]1C/C(C)=C\C(=O)/C=C(\C)[C@H](O)[C@@H]2OC(=O)C(=C)[C@@H]21, Cc1ccc2c(Cl)c(C(=O)NCCCn3ccnc3)sc2c1, CN(C)S(=O)(=O)c1cccc(-c2nn(-c3ccccc3)cc2/C=C2\SC(=S)N(CC(=O)O)C2=O)c1, CCS(=O)(=O)Nc1ccc(C2=NN(C(C)=O)C(c3cccs3)C2)cc1 (stereo not given), Cc1ccc(C(=O)Cn2cc([N+](=O)[O-])nc2C)cc1, Cc1ccc(-c2cc(C(=O)N/N=C/C=C/c3ccco3)c3ccccc3n2)cc1C, O=C(NC1=NCCS1)[C@H](Cc1ccccc1)N1C(=O)c2ccccc2C1=O, Cc1nc(SCC(=O)N2CC(=O)Nc3ccccc32)c2c(C)c(C)sc2n1, Cc1cc(C(=O)N/N=C/c2ccccc2[N+](=O)[O-])c(C)o1, Cc1ccnc(Nc2nc3ccccc3s2)n1, Nc1nnc(SCC(=O)NC2CCCc3ccccc32)s1 (stereo not given), Cc1ccccc1CN1C[C@@H]2C[C@@H](c3cn(C)nc3-c3ccccc3)N3CCC[C@@]23C1=O, CCn1cc(C(=O)NCc2ccc3c(c2)OCO3)c2cc(OC)c(OC)cc2c1=O, Cn1c(SCC(=O)Nc2cccc(O)c2)nnc1-c1ccc(S(=O)(=O)N2CCOCC2)cc1, C/C=C\C=C\C(=O)N1CC2(CC(c3cccc(NC(=O)/C(C)=C\C)c3)=NO2)C[C@H]1C(N)=O (stereo not given in full), Cc1ccc(NS(=O)(=O)c2cc3c(cc2C)NC(=O)CO3)cc1, COc1ccc2[nH]c3c(=O)n(Cc4ccco4)cnc3c2c1, CC(C)(C)c1ccc(C(=O)NCCn2c(N)c(C#N)c3nc4ccccc4nc32)cc1, C=CCN(C(=O)Nc1ccc2oc(C)nc2c1)c1ccccc1, O=C(CSc1ccc(-c2ccco2)nn1)Nc1cccc(F)c1, COc1ccc(COCCN2CCN(S(=O)(=O)c3ccccc3)CCC2=O)cc1, CCOC(=O)c1cnc(SCC(=O)Nc2cccc(OC)c2)nc1N
